PubChem BioAssay AID2472 (National Center for Advancing Translational Sciences (NCATS), 2010)
Where “and” joins values, the source holds several entries; their conditions need not be identical. Identical values can stand only once. In all, about 290,000 compounds went through this assay and about 2,000 (0.69%) were called active. Rule as the data show it: active = activity change below about -30%; inactive = the rest, inconclusive results apart. Many of the other results were omitted from the sample, so actives are more common in it than they were.

Experiment: qHTS Assay for Inhibitors of Fructose-1,6-bisphosphate Aldolase from Giardia Lamblia: Coupling assay counterscreen
Conditions: coupling enzyme system counterscreen, AmpLite Red fluorescence; at 58.2 µM (top of the series)
Text: MLPCN Grant: MH085699-01 Assay Provider: Osnat Herzberg, University of Maryland NCGC Assay Overview: The objective of this project is to obtain compounds that inhibit Giardia lamblia growth. G. lamblia is a human pathogen which afflicts impoverished nations; it is the most common cause of outbreaks of diarrhea in the United States. During the course of our study of potential drug targets in Giardia, we have identified the Class II (Zn2+ functions in electrophilic catalysis) fructose-1,6-bisphosphate aldolase (FBPA) as an excellent candidate for drug targeting. FBPA is a key glycolytic pathway enzyme, essential for G. lamblia survival. The human FBPA belongs to the Class I aldolases, which have a different substrate binding site structure and a radically different catalytic mechanism (employing a lysine-Schiff base intermediate). Therefore, affinity-based or mechanism-based inhibitors of the Giardia FBPA are expected not to interfere with the catalytic function of the human FBPA. A glyceraldehyde-3-phosphate dehydrogenase/triose phosphate isomerase/NAD/arsenate coupled assay was adapted to the 1536-well HTP format for use in the primary screen. This was done by coupling it to a diaphorase/resazurin/resorufin reaction that can be monitored by fluorescence (excitation, 544 nm; emission, 590 nm). Compounds identified in this screen will be further evaluated by coupling the […]/triose phosphate isomerase/NADH assay to a phenazine methosulfate/tetranitroblue tetrazolium color reaction. False positives due to the dehydrogenases and diaphorase inhibition will be eliminated, and selectivity assay will triage inhibitors of mammalian triose phosphate isomerase and the Class I FBPA. G. lamblia FBPA inhibitors identified by the in vitro analyses will be examined for growth inhibition of Giardia trophozoites, and for cytotoxicity in human cells. This assay specifically addresses whether activity observed in the primary screen (AID 2451) is related to inhibition of the coupling assay used, as opposed to inhibition of aldolase. Actives in this assay are considered inconclusive for activity against aldolase.
NCGC Assay Protocol: Step,Parameter,Value,Description 1,Coupling enzyme reagent,2 uL,glyceraldehyde-3-phosphate 2,Compound,23 nL,3.68 nM-57.5 uM final concentration 3,Time,10 min,RT Incubation 4,Substrate/detection Reagent,2 uL,Substrate + enzyme coupling system + AmpLite Red kit 5,Time,20 min,RT Incubation 6,Detector,525 nm/598 nm (Fluorescence),ViewLux Fluorescence Read (Read 1) Notes: 1,Medium-binding black solid-bottom Kalypsys plates. FRD or Kalypsys dispenser. 2,Compound Library (10 mM ,1:5 dilution). Pin-transferred for a [final] range of 3.68 nM-57.5 uM. 3,RT incubation 4,FRD or Kalypsys dispenser, 2 uL of reaction mixture. Bottle kept at 4C and covered in foil to protect from light. 5,RT incubation 6,ViewLux Protocol 1194; Excitation filter wheel A (525/20 Pol; BODIPY TMR FP), Emission filter wheel B (598/25 S; BODIPY TMR FP S). Keywords: Fructose-bisphosphate aldolase, FBPA , Giardia lamblia , Giardia, HTS, Inhibitors
% is scaled to controls: 0 for no effect and ±100 for the full control effect.

**Q.** Which activity change, negative = inhibition does the source give for `CN1c2ccc([N+](=O)[O-])cc2C(C)(C)C12C=Cc1cc(C(=O)O)ccc1O2` (stereo not drawn) here?
**A.** Its activity change, negative = inhibition is 6.4% (inactive).

**Q.** For `COc1ccc(N2CCN(C(C)=C3C(=O)c4ccccc4C3=O)CC2)cc1`, which activity change, negative = inhibition is on record?
**A.** Its activity change, negative = inhibition is -5.52% (inactive).

**Q.** Which activity change, negative = inhibition does the source give for `CCCN1[C@H](C(=O)OC)C[C@@]2(O)[C@@H](O)[C@@H](O)[C@@H](O)C[C@@H]12` here?
**A.** Its activity change, negative = inhibition is -12.1% (inactive).

**Q.** With `O=c1c2cc(Br)ccc2nc(-c2cccc(Cl)c2)n1O` as the molecule, how does the activity change, negative = inhibition read?
**A.** The activity change, negative = inhibition was -2.84% (inactive).

**Q.** With `Cc1ccc(-c2c3c(=O)n(C)c(=O)n(C)c3cn2-n2cnnc2)cc1` as the molecule, how does the activity change, negative = inhibition read?
**A.** Its activity change, negative = inhibition is 1.01% (inactive).

**Q.** For `CN1C(=O)c2cccc3c(N)ccc(c23)C1=O`, which activity change, negative = inhibition is on record?
**A.** The activity change, negative = inhibition was 0.398% (inactive).

**Q.** Which activity change, negative = inhibition does the source give for `COCCCNc1nc2ccccc2nc1NS(=O)(=O)c1ccc(F)cc1` here?
**A.** The activity change, negative = inhibition was 3.51% (inactive).

**Q.** For `COc1ccc(-c2ccc(OC)c(C3C4C=CCC(C)C4C(=O)N3Cc3ccccc3)c2)cc1C` (stereo not drawn), which activity change, negative = inhibition is on record?
**A.** Its activity change, negative = inhibition is -0.316% (inactive).

**Q.** For `O=C1C(Cl)=C(N2CCOCC2)C(=O)N1c1ccccc1`, which activity change, negative = inhibition is on record?
**A.** The activity change, negative = inhibition was 4.18% (inactive).

**Q.** With `CCOC(=O)c1cc2occc2n1CC(=O)N1CCN(C(=O)c2ccco2)CC1` as the molecule, how does the activity change, negative = inhibition read?
**A.** Its activity change, negative = inhibition is 2.42% (inactive).

**Q.** Which activity change, negative = inhibition does the source give for `COc1cccc(-c2cc(NCCc3c[nH]c4ccc(OC)cc34)ncn2)c1` here?
**A.** The activity change, negative = inhibition was -31% (active).

**Q.** Which activity change, negative = inhibition does the source give for `O=C(NCc1ccco1)O[C@@H]1C(=O)c2cc(Br)ccc2O[C@H]1c1ccc2c(c1)OCO2` here?
**A.** The activity change, negative = inhibition was -0.223% (inactive).

**Q.** For `COc1ccccc1OCc1nnc(SCC(N)=O)n1-c1ccccc1`, which activity change, negative = inhibition is on record?
**A.** Its activity change, negative = inhibition is -0.0181% (inactive).

**Q.** Which activity change, negative = inhibition does the source give for `CCn1c(CNc2ccc(OC)cc2)nnc1SCC(=O)c1ccc(OC)cc1` here?
**A.** The activity change, negative = inhibition was -36.8% (active).

**Q.** Which activity change, negative = inhibition does the source give for `O=[N+]([O-])c1ccc(C=Nc2ccc(Cl)cc2Cl)s1` here?
**A.** Its activity change, negative = inhibition is -32% (active).

**Q.** With `CN(CCOc1ccccc1)C(=O)c1cc(COc2c(F)cccc2F)on1` as the molecule, how does the activity change, negative = inhibition read?
**A.** Its activity change, negative = inhibition is -0.542% (inactive).

**Q.** With `COc1cc(-c2c(-c3ccc4c(c3)OCO4)noc2C)ccc1F` as the molecule, how does the activity change, negative = inhibition read?
**A.** Its activity change, negative = inhibition is 4.94% (inactive).

**Q.** Which activity change, negative = inhibition does the source give for `COc1cccc(C(=O)Nc2nnc(S(=O)(=O)N3CCCCC3)s2)c1` here?
**A.** The activity change, negative = inhibition was -31.6% (active).

**Q.** Which activity change, negative = inhibition does the source give for `Cc1ccc(-c2nc3ccccc3[nH]c2=O)cc1` here?
**A.** The activity change, negative = inhibition was 1.32% (inactive).

**Q.** For `COc1ccc(CNC(=O)Cc2ccc(-c3ccccc3)cc2)cc1OC`, which activity change, negative = inhibition is on record?
**A.** The activity change, negative = inhibition was 0.562% (inactive).

**Q.** With `CCOC(=O)c1c(-c2ccc(C)cc2)csc1/N=C(\C)C1=C(O)c2ccccc2C1=O` as the molecule, how does the activity change, negative = inhibition read?
**A.** Its activity change, negative = inhibition is 3.5% (inactive).

**Q.** Which activity change, negative = inhibition does the source give for `CC(C)(C)c1cc(C(=O)N/N=C/c2ccc([N+](=O)[O-])s2)n[nH]1` here?
**A.** Its activity change, negative = inhibition is 1.27% (inactive).

**Q.** For `COc1ccc(OCC(=O)Nc2ccc(NC(=O)c3ccco3)c(C)c2)cc1`, which activity change, negative = inhibition is on record?
**A.** Its activity change, negative = inhibition is -0.451% (inactive).

**Q.** Which activity change, negative = inhibition does the source give for `CN(C)/C=C1/Nc2ccccc2C1=O` here?
**A.** The activity change, negative = inhibition was -30.5% (active).

**Q.** Which activity change, negative = inhibition does the source give for `COc1ccc(S(=O)(=O)/N=C2\C=C(NS(=O)(=O)c3ccccc3)C(=O)c3ccccc32)cc1` here?
**A.** The activity change, negative = inhibition was -39.6% (active).

**Q.** With `Cc1ccc(/C=N/NC(=O)COc2ccccc2-c2ccccc2)cc1` as the molecule, how does the activity change, negative = inhibition read?
**A.** Its activity change, negative = inhibition is 0.851% (inactive).

**Q.** With `Cc1cc2c(cc1S(=O)(=O)NCc1ccc(Cl)cc1)OCC(=O)N2` as the molecule, how does the activity change, negative = inhibition read?
**A.** Its activity change, negative = inhibition is 1.64% (inactive).

**Q.** For `COC(=O)C1=C(C)N(Cc2ccccc2)C2=C3C(=O)N(c4ccccc4)C(=O)C3[C@@](O)(C(=O)OC)C(=O)N2C1c1ccccc1` (stereo partly drawn), which activity change, negative = inhibition is on record?
**A.** The activity change, negative = inhibition was 1.55% (inactive) and 0.598% (inactive).

**Q.** For `CCCCN=C1C([N+](=O)[O-])=CC=C2C1=NC1(CCCCC1)N2O`, which activity change, negative = inhibition is on record?
**A.** Its activity change, negative = inhibition is -41.7% (active).

**Q.** For `COc1ccc(N2C(=O)c3ccccc3NC2c2ccc(OC)c(CN3CCOCC3)c2)cc1` (stereo not drawn), which activity change, negative = inhibition is on record?
**A.** Its activity change, negative = inhibition is -1.28% (inactive).

**Q.** Which activity change, negative = inhibition does the source give for `O=C(NC1CC1)C1=C[C@H](c2c[nH]c3ccccc23)C[C@H](OCc2ccc(CO)cc2)O1` here?
**A.** Its activity change, negative = inhibition is -9.68% (inactive).

**Q.** With `CCC1Sc2ccc(S(=O)(=O)CCC(=O)NCc3cccs3)cc2NC1=O` (stereo not drawn) as the molecule, how does the activity change, negative = inhibition read?
**A.** Its activity change, negative = inhibition is -3.89% (inactive).

**Q.** With `CCCCC/C=C\C/C=C\CCCCCCCCCC(=O)NCC(=O)O` as the molecule, how does the activity change, negative = inhibition read?
**A.** The activity change, negative = inhibition was 1.59% (inactive).

**Q.** Which activity change, negative = inhibition does the source give for `CCN1C(=O)c2cccc3c(S(=O)(=O)Nc4ccccc4O)ccc1c23` here?
**A.** Its activity change, negative = inhibition is -10.8% (inactive).

**Q.** For `Cc1cc(C)cc(C(=O)NCCN2CCOCC2)c1`, which activity change, negative = inhibition is on record?
**A.** Its activity change, negative = inhibition is 0.78% (inactive).

**Q.** With `Cc1nn(C)cc1/C=C1\CCC/C(=C\c2cn(C)nc2C)C1=O` as the molecule, how does the activity change, negative = inhibition read?
**A.** Its activity change, negative = inhibition is -3.28% (inactive).

**Q.** Which activity change, negative = inhibition does the source give for `COCCNC(=O)CN(Cc1ccco1)C(=O)CCC(=O)Nc1nccs1` here?
**A.** Its activity change, negative = inhibition is 0.963% (inactive).

**Q.** Which activity change, negative = inhibition does the source give for `O=c1[nH]c2ccccc2n2c(-c3ccccc3)nnc12` here?
**A.** Its activity change, negative = inhibition is -62.8% (active).

**Q.** For `COc1ccc(-c2c(-c3ccc(OC)cc3O)nc(C)nc2C(F)(F)F)cc1`, which activity change, negative = inhibition is on record?
**A.** Its activity change, negative = inhibition is 2.62% (inactive).

**Q.** With `Cc1ccc(CNC(=O)C2(C(F)(F)F)C/C(=C\CCO)CCCO2)o1` (stereo not drawn) as the molecule, how does the activity change, negative = inhibition read?
**A.** Its activity change, negative = inhibition is 3.8% (inactive).

**Q.** Which activity change, negative = inhibition does the source give for `C[C@@H](O)[C@@H]1NC(=O)[C@H](CCCCN)NC(=O)[C@H](Cc2c[nH]c3ccccc23)NC(=O)[C@H](Cc2ccccc2)NC(=O)[C@H](Cc2ccccc2)NC(=O)[C@H](CC(N)=O)NC(=O)[C@H](CCCCN)NC(=O)[C@@H](NC(=O)[C@@H]2CCCN2)CSSC[C@@H](C(=O)N[C@@H](CCCCN)C(=O)O)NC(=O)[C@H](CO)NC(=O)[C@H](CO)NC(=O)[C@H](Cc2ccccc2)NC1=O` here?
**A.** The activity change, negative = inhibition was -0.403% (inactive).

**Q.** Which activity change, negative = inhibition does the source give for `O=C(Nc1cccc([N+](=O)[O-])c1)N1CCc2ccccc2C1` here?
**A.** The activity change, negative = inhibition was -5.24% (inactive).

**Q.** Which activity change, negative = inhibition does the source give for `Cc1[nH][nH]c(=O)c1C(c1ccc(-c2ccc(Cl)cc2)o1)c1c(C)[nH][nH]c1=O` here?
**A.** The activity change, negative = inhibition was -48.6% (active).
